Results: paper PMC7862700, “An all-to-all approach to the identification of sequence-specific readers for epigenetic DNA modifications on cytosine”

Columns and labels:
Assay in all cases: DAPPL (digital affinity profiling via proximity ligation, sequencing); 10 mM Tris-HCl pH 7.5, 50 mM NaCl, 1 mM DTT, 4% glycerol, room temperature, 30 min; GST-TFs on glutathione beads, 16-mer random dsDNA library, 0.1% formaldehyde crosslink after washing; high values mean tight binding
Settings in all cases: protein: recombinant; tags: N-terminal GST; dsDNA, one strand shown
FLI1 = biological target: T1, FLI1 (Homo sapiens, UniProt Q01543 1-452)
T1 sequence: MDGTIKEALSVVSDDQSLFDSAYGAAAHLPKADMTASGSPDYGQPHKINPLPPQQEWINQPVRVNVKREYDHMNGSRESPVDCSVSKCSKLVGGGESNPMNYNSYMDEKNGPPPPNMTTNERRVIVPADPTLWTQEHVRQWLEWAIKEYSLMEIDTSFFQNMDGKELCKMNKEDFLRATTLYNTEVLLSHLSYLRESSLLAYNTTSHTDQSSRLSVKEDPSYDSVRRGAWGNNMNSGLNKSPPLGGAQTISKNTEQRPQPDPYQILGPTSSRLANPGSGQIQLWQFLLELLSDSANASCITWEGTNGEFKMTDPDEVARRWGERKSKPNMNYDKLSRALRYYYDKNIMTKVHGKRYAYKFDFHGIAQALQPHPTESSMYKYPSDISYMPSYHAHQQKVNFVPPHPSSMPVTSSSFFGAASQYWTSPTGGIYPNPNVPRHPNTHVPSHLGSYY
How it was run: (§1)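 Each value of binding signal is a hexamer's read frequency for a factor divided by the same hexamer's frequency in the tag-only sample. Barcoded, bead-captured GST fusions of human transcription factors made in yeast were pooled with that sample and incubated with 200 nmole of a random double-stranded 16-mer DNA library in Tris/NaCl/DTT/glycerol buffer at room temperature for 30 min. Washing, 0.1% formaldehyde crosslinking, proximity ligation, PCR and Illumina NextSeq500 sequencing followed.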

ELK1 = biological target: T2, ELK1 (Homo sapiens, UniProt P19419 1-428)
T2 sequence: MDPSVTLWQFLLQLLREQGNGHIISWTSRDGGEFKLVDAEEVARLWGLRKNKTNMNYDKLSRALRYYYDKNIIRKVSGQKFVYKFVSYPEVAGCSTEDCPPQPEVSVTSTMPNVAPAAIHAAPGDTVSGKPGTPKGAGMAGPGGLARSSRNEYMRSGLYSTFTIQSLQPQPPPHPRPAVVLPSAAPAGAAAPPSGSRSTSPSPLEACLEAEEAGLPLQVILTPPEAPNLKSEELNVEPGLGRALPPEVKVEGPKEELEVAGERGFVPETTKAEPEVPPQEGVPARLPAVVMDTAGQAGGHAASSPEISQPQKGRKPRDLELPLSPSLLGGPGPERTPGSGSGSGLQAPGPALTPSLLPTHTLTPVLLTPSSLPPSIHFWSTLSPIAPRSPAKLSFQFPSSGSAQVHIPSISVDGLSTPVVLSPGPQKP
How it was run: as §1

GABPA = biological target: T3, GABPA (Homo sapiens, UniProt Q06546 1-454)
T3 sequence: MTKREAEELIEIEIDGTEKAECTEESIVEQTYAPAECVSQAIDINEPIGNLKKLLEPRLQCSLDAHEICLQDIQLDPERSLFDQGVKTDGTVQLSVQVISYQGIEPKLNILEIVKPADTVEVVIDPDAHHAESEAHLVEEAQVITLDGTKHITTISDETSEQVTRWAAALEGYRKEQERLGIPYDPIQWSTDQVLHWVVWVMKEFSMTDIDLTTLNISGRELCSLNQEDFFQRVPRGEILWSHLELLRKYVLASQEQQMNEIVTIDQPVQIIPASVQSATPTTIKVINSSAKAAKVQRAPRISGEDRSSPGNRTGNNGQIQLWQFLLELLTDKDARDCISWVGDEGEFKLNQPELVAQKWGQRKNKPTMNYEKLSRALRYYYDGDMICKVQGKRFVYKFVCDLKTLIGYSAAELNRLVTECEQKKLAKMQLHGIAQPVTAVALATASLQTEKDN
How it was run: as §1

ERG = biological target: T4, ERG (Homo sapiens, UniProt P11308 1-479)
T4 sequence: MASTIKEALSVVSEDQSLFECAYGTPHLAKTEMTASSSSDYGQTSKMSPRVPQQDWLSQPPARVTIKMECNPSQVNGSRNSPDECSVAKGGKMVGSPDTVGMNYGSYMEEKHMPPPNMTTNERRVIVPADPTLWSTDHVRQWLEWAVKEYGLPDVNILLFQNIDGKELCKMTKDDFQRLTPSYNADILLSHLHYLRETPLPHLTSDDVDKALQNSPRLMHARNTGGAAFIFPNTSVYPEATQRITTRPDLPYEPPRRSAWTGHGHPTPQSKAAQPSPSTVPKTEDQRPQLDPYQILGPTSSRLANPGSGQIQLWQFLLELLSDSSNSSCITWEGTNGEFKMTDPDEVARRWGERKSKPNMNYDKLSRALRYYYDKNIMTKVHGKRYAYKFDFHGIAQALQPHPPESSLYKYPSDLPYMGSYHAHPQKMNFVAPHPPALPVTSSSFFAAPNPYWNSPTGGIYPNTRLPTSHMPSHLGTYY
How it was run: as §1

ELF1 = ELF1 (Homo sapiens, UniProt P32519 1-619)
Chain of ELF1 (P32519 whole entry): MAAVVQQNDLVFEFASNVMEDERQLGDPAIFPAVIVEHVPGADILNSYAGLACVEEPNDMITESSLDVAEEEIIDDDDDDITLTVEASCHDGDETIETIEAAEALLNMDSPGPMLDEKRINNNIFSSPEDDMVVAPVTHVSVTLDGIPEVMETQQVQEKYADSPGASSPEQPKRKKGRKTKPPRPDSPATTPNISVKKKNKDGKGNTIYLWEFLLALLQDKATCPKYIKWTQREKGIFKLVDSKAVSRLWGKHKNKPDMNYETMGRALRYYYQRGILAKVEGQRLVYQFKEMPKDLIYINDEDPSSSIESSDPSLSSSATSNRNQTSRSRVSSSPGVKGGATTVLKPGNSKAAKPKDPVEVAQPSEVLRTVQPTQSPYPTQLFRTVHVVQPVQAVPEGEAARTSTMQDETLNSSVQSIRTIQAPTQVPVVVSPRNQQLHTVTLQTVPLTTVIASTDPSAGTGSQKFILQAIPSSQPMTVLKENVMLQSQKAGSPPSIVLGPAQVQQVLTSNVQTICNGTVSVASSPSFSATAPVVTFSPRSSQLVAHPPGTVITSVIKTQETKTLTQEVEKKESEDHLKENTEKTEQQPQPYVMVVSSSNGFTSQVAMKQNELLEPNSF
How it was run: as §1

EHF = biological target: T5, EHF (Homo sapiens, UniProt Q9NZC4 1-300)
T5 sequence: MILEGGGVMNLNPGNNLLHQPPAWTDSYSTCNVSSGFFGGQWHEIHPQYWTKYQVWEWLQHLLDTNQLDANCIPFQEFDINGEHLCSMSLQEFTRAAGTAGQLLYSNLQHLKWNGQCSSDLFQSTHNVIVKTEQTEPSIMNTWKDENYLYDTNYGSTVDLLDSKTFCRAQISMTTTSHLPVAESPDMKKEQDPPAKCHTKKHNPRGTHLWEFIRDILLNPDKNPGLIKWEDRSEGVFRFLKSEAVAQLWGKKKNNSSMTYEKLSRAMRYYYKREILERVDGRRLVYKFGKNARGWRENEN
How it was run: as §1

SPI1 = SPI1 (Homo sapiens, UniProt P17947 1-270)
How it was run: as §1

SPIB = SPIB (Homo sapiens, UniProt Q01892 1-262)
Chain of SPIB (Q01892 whole entry): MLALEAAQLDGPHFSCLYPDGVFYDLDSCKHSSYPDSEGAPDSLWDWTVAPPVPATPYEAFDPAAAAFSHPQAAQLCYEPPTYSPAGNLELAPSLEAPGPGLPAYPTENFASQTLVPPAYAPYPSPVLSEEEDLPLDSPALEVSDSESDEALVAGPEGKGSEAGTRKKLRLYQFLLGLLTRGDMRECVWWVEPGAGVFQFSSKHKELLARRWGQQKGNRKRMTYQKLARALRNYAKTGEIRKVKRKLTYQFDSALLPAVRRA
How it was run: as §1

ELK3 = biological target: T6, ELK3 (Homo sapiens, UniProt P41970 1-407)
T6 sequence: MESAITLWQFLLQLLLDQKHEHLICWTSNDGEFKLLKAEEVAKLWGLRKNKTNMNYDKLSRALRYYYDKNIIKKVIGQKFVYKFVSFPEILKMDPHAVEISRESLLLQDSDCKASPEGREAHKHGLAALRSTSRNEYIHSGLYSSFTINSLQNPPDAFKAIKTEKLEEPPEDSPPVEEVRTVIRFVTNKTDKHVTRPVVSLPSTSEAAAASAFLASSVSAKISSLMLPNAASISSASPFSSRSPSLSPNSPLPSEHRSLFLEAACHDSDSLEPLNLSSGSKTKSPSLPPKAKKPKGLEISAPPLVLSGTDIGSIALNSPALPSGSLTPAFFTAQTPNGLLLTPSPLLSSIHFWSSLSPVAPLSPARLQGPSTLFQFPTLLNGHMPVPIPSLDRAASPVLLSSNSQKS
How it was run: as §1

Sequence	binding signal (FLI1)	binding signal (ELK1)	binding signal (GABPA)	binding signal (ERG)	binding signal (ELF1)	binding signal (EHF)	binding signal (SPI1)	binding signal (SPIB)	binding signal (ELK3)
CTTCTA	1.39 fold enrichment (6-mer frequency, TF over GST control)	1.41 fold enrichment (6-mer frequency, TF over GST control)	1.44 fold enrichment (6-mer frequency, TF over GST control)	1.32 fold enrichment (6-mer frequency, TF over GST control)	1.52 fold enrichment (6-mer frequency, TF over GST control)	1.54 fold enrichment (6-mer frequency, TF over GST control)	1.41 fold enrichment (6-mer frequency, TF over GST control)	1.48 fold enrichment (6-mer frequency, TF over GST control)	1.34 fold enrichment (6-mer frequency, TF over GST control)
CACAAT	1.12 fold enrichment (6-mer frequency, TF over GST control)	1.07 fold enrichment (6-mer frequency, TF over GST control)	1.12 fold enrichment (6-mer frequency, TF over GST control)	1.11 fold enrichment (6-mer frequency, TF over GST control)	1.17 fold enrichment (6-mer frequency, TF over GST control)	1.07 fold enrichment (6-mer frequency, TF over GST control)	1.02 fold enrichment (6-mer frequency, TF over GST control)	1.16 fold enrichment (6-mer frequency, TF over GST control)	1.26 fold enrichment (6-mer frequency, TF over GST control)
CACTCG	1.1 fold enrichment (6-mer frequency, TF over GST control)	1.26 fold enrichment (6-mer frequency, TF over GST control)	1.08 fold enrichment (6-mer frequency, TF over GST control)	1.15 fold enrichment (6-mer frequency, TF over GST control)	1.2 fold enrichment (6-mer frequency, TF over GST control)	1.18 fold enrichment (6-mer frequency, TF over GST control)	1.01 fold enrichment (6-mer frequency, TF over GST control)	1.18 fold enrichment (6-mer frequency, TF over GST control)	1.2 fold enrichment (6-mer frequency, TF over GST control)
ATGGTC	1.66 fold enrichment (6-mer frequency, TF over GST control)	1.45 fold enrichment (6-mer frequency, TF over GST control)	1.65 fold enrichment (6-mer frequency, TF over GST control)	1.69 fold enrichment (6-mer frequency, TF over GST control)	1.55 fold enrichment (6-mer frequency, TF over GST control)	1.47 fold enrichment (6-mer frequency, TF over GST control)	1.64 fold enrichment (6-mer frequency, TF over GST control)	1.66 fold enrichment (6-mer frequency, TF over GST control)	1.52 fold enrichment (6-mer frequency, TF over GST control)
ACGATA	1.19 fold enrichment (6-mer frequency, TF over GST control)	1.12 fold enrichment (6-mer frequency, TF over GST control)	1.23 fold enrichment (6-mer frequency, TF over GST control)	1.14 fold enrichment (6-mer frequency, TF over GST control)	1.19 fold enrichment (6-mer frequency, TF over GST control)	1.15 fold enrichment (6-mer frequency, TF over GST control)	1.09 fold enrichment (6-mer frequency, TF over GST control)	1.23 fold enrichment (6-mer frequency, TF over GST control)	1.16 fold enrichment (6-mer frequency, TF over GST control)
CCTGGT	1.28 fold enrichment (6-mer frequency, TF over GST control)	1.34 fold enrichment (6-mer frequency, TF over GST control)	1.4 fold enrichment (6-mer frequency, TF over GST control)	1.29 fold enrichment (6-mer frequency, TF over GST control)	1.44 fold enrichment (6-mer frequency, TF over GST control)	1.47 fold enrichment (6-mer frequency, TF over GST control)	1.4 fold enrichment (6-mer frequency, TF over GST control)	1.52 fold enrichment (6-mer frequency, TF over GST control)	1.33 fold enrichment (6-mer frequency, TF over GST control)
TGGACA	1.06 fold enrichment (6-mer frequency, TF over GST control)	1.07 fold enrichment (6-mer frequency, TF over GST control)	1.11 fold enrichment (6-mer frequency, TF over GST control)	1.05 fold enrichment (6-mer frequency, TF over GST control)	1.15 fold enrichment (6-mer frequency, TF over GST control)	1.05 fold enrichment (6-mer frequency, TF over GST control)	1.03 fold enrichment (6-mer frequency, TF over GST control)	1.08 fold enrichment (6-mer frequency, TF over GST control)	1.07 fold enrichment (6-mer frequency, TF over GST control)
